Records with an inconclusive call do not appear. Entries that show only a call come without a potency. Activity calls are given as the source filed them. The call rests on the fitted dose curve; in most records, active means well fitted cell-killing curve with a large enough effect in the repeat runs; inconclusive means weak or mixed curves, or effect the other way; inactive means flat fitted curve, though single readings scatter. Residues, ends and D or L forms follow the SMILES beside them.

The nature of the experiment: qHTS RealTime-Glo MT Cell Viability Assay in HepG2 cells - 0 hour (AID 1224889). Further: nearly all actives have a fitted effect of over 50% in size. As to conditions: RealTime-Glo luminescence; series mostly up to 76.8 µM. An excerpt: U.S. Tox21 Program National Center for Advancing Translational Sciences [NCATS] NIH Chemical Genomics Center [NCGC] U.S. Environmental Protection Agency [EPA] National Institutes of Environmental Health Sciences [NIEHS] National Toxicology Program [NTP] U.S. Food and Drug Administration [FDA] Tox21 Assay Overview: Measure of cell viability is critical in the cell-base assay. Analysis of cell viability is necessary for the characterization of cell responses to cytotoxic drugs and environmental stress. A RealTime-Glo MT Cell Viability Assay to monitor cell viability in real time of continues cell culture during 40 hours of compound treatment was used to screen Tox21 10K library compounds in HepG2 cells. The RealTime-Glo MT Cell Viability Assay is a nonlytic, homogeneous, bioluminescent method to measure cell viability in real time using a simple, plate-based method. The assay involves adding NanoLuc luciferase and a cell-permeant prosubstrate to cells in culture. Viable cells reduce the proprietary prosubstrate to generate a substrate for NanoLuc luciferase. This substrate diffuses from cells into the surrounding culture medium, where it is rapidly used by the NanoLuc Enzyme to produce a luminescent signal. The signal correlates with the number of viable cells, making the assay well suited for cytotoxicity studies.
Tox21 Assay Protocol Summary: The mixture of HepG2 cell suspension and reagents were dispensed at 600cells/6 ul/well in 1536-well tissue culture treated black solid bottom plates using a Multidrop dispenser. After the assay plates were incubated at a 37 C/5% CO2 incubator for 5 hours, 23 nL of compounds dissolved in DMSO, positive and negative controls was transferred to the assay plate by a pintool work station. The plates were incubated at 37 C for 40 hours. The luminescence intensity were measured at 0h, 8h, 16h, 24h, 32h and 40h time points using ViewLux plate reader during compound treatment.
For orientation: qHTS replaces the single test concentration by a dilution series.
As to `O=C(O)/C=C\C(=O)O`, the Potency entry is “inactive”.

With `Nc1ccn([C@H]2CC[C@@H](CO)O2)c(=O)n1`, the Potency result was “inactive”.

For the compound `NC(N)=NC(=O)c1nc(Cl)c(N)nc1N`, the Potency entry is “inactive”.

`CC(C)(Oc1ccc(C2CC2(Cl)Cl)cc1)C(=O)O` (stereo not given): the Potency entry is “inactive”.

As for `C/C=C/c1ccc(OC)cc1`, the Potency entry was “inactive”.

In the case of `O=C1NC(=O)c2ccccc21`, the Potency result is “inactive”.

Turning to `Cc1ccccc1C(OCCN(C)C)c1ccccc1` (stereo not given), the Potency entry is “inactive”.

For the compound `Cc1cc(=O)n(-c2ccccc2)n1C`, the Potency result was “inactive”.

Regarding `NC(N)=O`, the Potency entry is “inactive”.

As for `CCCC(CCC)C(=O)O`, the Potency entry was “inactive”.

Turning to `CC1(C)[C@@H]2CC[C@@]1(C)C(=O)C2`, the Potency entry is “inactive”.

For the compound `Oc1ccc(/C=C/c2cc(O)cc(O)c2)cc1`, the Potency result was “inactive”.

As to `Cc1cn([C@H]2C[C@H](N=[N+]=[N-])[C@@H](CO)O2)c(=O)[nH]c1=O`, the Potency result was “inactive”.

Regarding `NC(=O)c1cnccn1`, the Potency entry was “inactive”.

`O=NO`: the Potency result is “inactive”.

For the compound `O=c1ccc2ccccc2o1`, the Potency result is “inactive”.

As for `CCCCC(CC)COC(=O)/C=C/c1ccc(OC)cc1` (stereo not given), the Potency result was “inactive”.

Turning to `O=C(c1ccccc1)C(O)c1ccccc1` (stereo not given), the Potency entry was “inactive”.

For `NC(=O)c1ccccc1O`, the Potency result is “inactive”.

With `CNC[C@H](O)c1cccc(O)c1`, the Potency result was “inactive”.

Turning to `O=C(O)CCCCC(=O)O`, the Potency result is “inactive”.

As to `O=C(c1ccccc1)c1ccccc1`, the Potency result is “inactive”.

On to `Cc1noc(NS(=O)(=O)c2ccc(N)cc2)c1C`, for which the Potency result is “inactive”.

For `CC(=O)NS(=O)(=O)c1ccc(N)cc1`, the Potency entry is “inactive”.

As to `Nc1ccc(S(=O)(=O)Nc2nccs2)cc1`, the Potency result was “inactive”.

For `O=C(O)c1cccc([N+](=O)[O-])c1`, the Potency result was “inactive”.

Consider `O=C(O)c1cccnc1`, for which the Potency result is “inactive”.

In the case of `NNC(=O)c1ccncc1`, the Potency entry is “inactive”.

As to `CC(O)CN(CCN(CC(C)O)CC(C)O)CC(C)O` (stereo not given), the Potency entry was “inactive”.

Turning to `CCCC(O)C(CC)CO` (stereo not given), the Potency entry is “inactive”.

`COC(=O)[C@H](Cc1ccccc1)NC(=O)[C@@H](N)CC(=O)O` (H-Asp-Phe-OMe): the Potency result is “inactive”.

`O=C(O)CS`: the Potency entry is “inactive”.

For the compound `CCCN(CCC)S(=O)(=O)c1ccc(C(=O)O)cc1`, the Potency entry is “inactive”.

For `OC(Cn1cncn1)(Cn1cncn1)c1ccc(F)cc1F`, the Potency entry is “inactive”.

Turning to `COc1ccc2[nH]cc(CCNC(C)=O)c2c1`, the Potency entry was “inactive”.

Turning to `Cc1ccc(C)c(OCCCC(C)(C)C(=O)O)c1`, the Potency result is “inactive”.

For `COc1c2occc2cc2ccc(=O)oc12`, the Potency entry is “inactive”.

With `O=C(O)C(=O)O`, the Potency entry was “inactive”.

`NS(=O)(=O)c1cc(C(=O)O)c(NCc2ccco2)cc1Cl`: the Potency entry was “inactive”.

As for `CC(O)C(=O)O` (stereo not given), the Potency entry is “inactive”.

For the origin of these results see PubChem BioAssay (Tox21).
